In test [1] the target is Acetylcholinesterase (Homo sapiens) (UniProt P22303). In words: Acetylcholinesterase (AChE) small molecule antagonists: colormetric cell-based qHTS assay (AID 1347395). Further: nearly all actives have a fitted effect of over 30% in size. Put shortly:
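SH-SY5Y cells, plated overnight at 37 C, were exposed to compounds for 30 min at 37 C and 5% CO2. Acetylthiocholine plus DTNB was then added, and thiocholine from endogenous AChE was quantified colorimetrically after 90 min at 37 C.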
(In general: qHTS replaces the single test concentration by a dilution series.)

Test [2] has the same target. Kind of test: Acetylcholinesterase (AChE) small molecule antagonists: enzyme-based qHTS assay (AID 1347397). Further: nearly all actives have a fitted effect of over 55% in size. To be noted: Potency: AChE enzyme activity inhibition; outcome: AChE enzyme activity inhibition. In short, it runs like this:
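Tox21 library chemicals are tested in qHTS format against recombinant human AChE. The enzyme, dispensed at 50 mU/mL, sits with compound for 30 min at room temperature. A DTNB–acetylthiocholine cocktail follows, and colour is read after 10 min.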

The target is the same in test [3]. In words: Acetylcholinesterase (AChE) small molecule antagonists: fluorescence cell-based qHTS assay (AID 1347398). Further: nearly all actives have a fitted effect of over 50% in size. Further: potency means the concentration at half of the fitted maximal effect. To be noted: Potency: AChE activity; outcome: AChE activity. Put shortly: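 Cellular AChE inhibition: SH-SY5Y cells treated with test chemical for 30 min at 37 C, then acetylthiocholine hydrolysis followed over 40 min at room temperature via thiocholine-reactive Thiolite Green fluorescence (490/520 nm).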

Test [4] has the same target. In words: Acetylcholinesterase (AChE) small molecule antagonists: enzyme-based qHTS assay with human liver microsomes (AID 1347399). Further: nearly all actives have a fitted effect of over 60% in size. To be noted: Potency: qHTS inhibition; outcome: qHTS inhibition. In short, it runs like this:
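Recombinant human AChE (50 mU/mL in the enzyme mix) and human liver microsomes (0.25 mg/mL final) were preincubated with compound and NADPH (0.25 mg/mL final) for 30 min at 37 C. Acetylthiocholine/DTNB was then added; thiocholine was read colorimetrically after 10 min at room temperature.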

Results filed as inconclusive are left out. The source made the active and inactive calls. The call rests on the fitted dose curve.

This passage reports Potency and outcome results from PubChem BioAssay (Tox21).

Sequence of Acetylcholinesterase (Homo sapiens) (P22303 whole entry, looked up): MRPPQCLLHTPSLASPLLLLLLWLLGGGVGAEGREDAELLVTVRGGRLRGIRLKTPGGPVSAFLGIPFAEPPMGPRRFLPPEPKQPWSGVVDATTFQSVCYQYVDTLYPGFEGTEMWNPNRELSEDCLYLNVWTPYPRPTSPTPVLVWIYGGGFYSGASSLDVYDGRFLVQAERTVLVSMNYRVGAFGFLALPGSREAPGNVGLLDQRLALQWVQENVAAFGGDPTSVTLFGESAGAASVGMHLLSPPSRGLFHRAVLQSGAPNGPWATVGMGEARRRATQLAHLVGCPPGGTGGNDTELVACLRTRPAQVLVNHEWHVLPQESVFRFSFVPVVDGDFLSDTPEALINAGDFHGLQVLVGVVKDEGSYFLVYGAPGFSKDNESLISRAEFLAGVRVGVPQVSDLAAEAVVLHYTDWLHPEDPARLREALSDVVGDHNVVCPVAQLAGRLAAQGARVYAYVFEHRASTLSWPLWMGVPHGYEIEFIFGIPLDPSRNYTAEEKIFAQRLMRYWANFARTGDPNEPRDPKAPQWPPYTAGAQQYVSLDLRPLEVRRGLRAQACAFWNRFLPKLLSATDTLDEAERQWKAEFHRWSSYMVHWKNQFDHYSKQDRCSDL

On to `Cc1ccc(C(C)C)c(O)c1`, for which the Potency entry in test [1], in test [2], in test [3] and in test [4] was “inactive” throughout.

Consider `CC(COC(=O)c1ccccc1)OC(=O)c1ccccc1` (stereo not given), for which the Potency entry in test [1], in test [2], in test [3] and in test [4] was “inactive” each time.

Consider `OCC(O)CN1CCN(c2ccccc2)CC1` (stereo not given), for which the Potency result in test [1], in test [2], in test [3] and in test [4] was “inactive” throughout.

In the case of `CCCCCCCCCCCCCBr`, the Potency entry in test [1], in test [2], in test [3] and in test [4] was “inactive” each time.

Consider `CC(C(=O)O)c1ccc(/C=C2\CCCCC2=O)cc1` (stereo not given), for which the Potency entry in test [1], in test [2], in test [3] and in test [4] was “inactive” throughout.

Take `CCC(=O)Oc1ccc(/C(CC)=C(\CC)c2ccc(OC(=O)CC)cc2)cc1`: the Potency entry in test [1], in test [2], in test [3] and in test [4] was “inactive” each time.

On to `Clc1nc(C(Cl)(Cl)Cl)c(Cl)c(Cl)c1Cl`, for which the Potency result in test [1], in test [2], in test [3] and in test [4] was “inactive” in each case.

As for `COc1cc2[nH]c(=O)[nH]c(=O)c2cc1OC`, the Potency result in test [1], in test [2], in test [3] and in test [4] was “inactive” each time.

Take `C[C@H]1C[C@H]2[C@@H]3CCC4=CC(=O)C=C[C@]4(C)[C@H]3C(=O)C[C@]2(C)[C@@]1(O)C(=O)CO`: the Potency result in test [1], in test [2], in test [3] and in test [4] was “inactive” each time.

As to `O=[N+]([O-])c1ccc2nc[nH]c2c1`, the Potency entry in test [1], in test [2], in test [3] and in test [4] was “inactive” throughout.

In the case of `CCN(CC#N)c1cccc(C)c1`, the Potency result in test [1], in test [2], in test [3] and in test [4] was “inactive” in each case.

Consider `CC/C(C)=N\O[Si](C)(O/N=C(\C)CC)O/N=C(\C)CC`, for which the Potency result in test [1], in test [2], in test [3] and in test [4] was “inactive” in each case.

On to `Cc1ccccc1OCC(O)CO` (stereo not given), for which the Potency entry in test [1], in test [2], in test [3] and in test [4] was “inactive” each time.

In the case of `CC(C)S`, the Potency entry in test [1], in test [2], in test [3] and in test [4] was “inactive” each time.

Consider `CCCCC(CC)COC(=O)COc1ccc(Cl)cc1Cl` (stereo not given), for which the Potency result in test [1], in test [2], in test [3] and in test [4] was “inactive” each time.

Take `CC(=O)OCCOC(C)=O`: the Potency entry in test [1], in test [2], in test [3] and in test [4] was “inactive” in each case.

Turning to `O=C(O)CCCCCCCCCC(=O)O`, the Potency entry in test [1], in test [2], in test [3] and in test [4] was “inactive” throughout.

For the compound `CCC(C)(C)C1CCCCC1OC(C)=O` (stereo not given), the Potency entry in test [1], in test [2], in test [3] and in test [4] was “inactive” in each case.

Regarding `CCC(=O)OC/C=C/c1ccccc1`, the Potency entry in test [1], in test [2], in test [3] and in test [4] was “inactive” throughout.

As for `CCOC(=O)C1=NOC(c2ccccc2)(c2ccccc2)C1`, the Potency result in test [1], in test [2], in test [3] and in test [4] was “inactive” in each case.

`C=CC(C)(CCC=C(C)C)OC(=O)c1ccccc1` (stereo not given): the Potency result in test [1], in test [2], in test [3] and in test [4] was “inactive” in each case.

For the compound `O=C1C=CC(=O)N1c1ccccc1`, the Potency result in test [1], in test [2] and in test [4] was “inactive” in each case. The Potency in test [3] was 35.6 µM (active).

On to `COS(=O)(=O)C(F)(F)F`, for which the Potency result in test [1], in test [2], in test [3] and in test [4] was “inactive” throughout.

Turning to `O=C(c1ccc(O)cc1)c1ccc(O)cc1O`, the Potency result in test [1], in test [2], in test [3] and in test [4] was “inactive” each time.

For the compound `NC(CO)C(=O)NNCc1ccc(O)c(O)c1O` (stereo not given), the Potency result in test [1], in test [2], in test [3] and in test [4] was “inactive” throughout.

As to `COc1nc(C)nc(NC(=O)NS(=O)(=O)c2ccccc2OCCCl)n1`, the Potency result in test [1], in test [2], in test [3] and in test [4] was “inactive” throughout.

As for `CC(=O)OC[C@H]1O[C@@H](n2ncc(=O)[nH]c2=O)[C@H](OC(C)=O)[C@@H]1OC(C)=O`, the Potency entry in test [1], in test [2], in test [3] and in test [4] was “inactive” throughout.

For the compound `Nc1ccc(S(=O)(=O)O)cc1`, the Potency entry in test [1], in test [2], in test [3] and in test [4] was “inactive” in each case.

On to `C#C[C@]1(O)CC[C@H]2[C@@H]3CCC4=CC(=O)CC[C@@H]4[C@H]3CC[C@@]21CC`, for which the Potency result in test [1], in test [2], in test [3] and in test [4] was “inactive” each time.

As to `C=C(C)c1cccc(C(C)(C)N=C=O)c1`, the Potency result in test [1], in test [2], in test [3] and in test [4] was “inactive” throughout.

For the compound `CCC(=O)O[C@]1(C(=O)CCl)[C@@H](C)C[C@H]2[C@@H]3CCC4=CC(=O)C=C[C@]4(C)[C@@]3(F)[C@@H](O)C[C@@]21C`, the Potency result in test [1], in test [2], in test [3] and in test [4] was “inactive” throughout.

In the case of `CC[C@@]1(O)C(=O)OCc2c1cc1n(c2=O)Cc2cc3c(CN(C)C)c(O)ccc3nc2-1`, the Potency result in test [1], in test [2], in test [3] and in test [4] was “inactive” each time.

As for `CC(C)Cn1cnc2c1c(=O)n(C)c(=O)n2C`, the Potency entry in test [1], in test [2], in test [3] and in test [4] was “inactive” in each case.

For `O=C(O)c1ccccc1C(c1ccc(O)cc1)c1ccc(O)cc1`, the Potency result in test [1], in test [2], in test [3] and in test [4] was “inactive” throughout.

With `c1ccc(Oc2ccccc2)cc1`, the Potency result in test [1], in test [2], in test [3] and in test [4] was “inactive” each time.

On to `CN(C)Cc1cc(C(C)(C)C)c(O)c(C(C)(C)C)c1`, for which the Potency entry in test [1], in test [2], in test [3] and in test [4] was “inactive” in each case.

On to `CC/C=C1/OC(=O)c2ccccc21`, for which the Potency result in test [1], in test [2], in test [3] and in test [4] was “inactive” in each case.

Turning to `CCc1cc2cc(OC)c(OC)cc2c(Cc2ccccc2)n1`, the Potency result in test [1], in test [2], in test [3] and in test [4] was “inactive” throughout.

As for `FC(F)(Cl)C(F)(Cl)Cl`, the Potency result in test [1], in test [2], in test [3] and in test [4] was “inactive” in each case.

`S=C1NC=NC2N=CNC12` (stereo not given): the Potency result in test [1], in test [2], in test [3] and in test [4] was “inactive” throughout.

Take `CCCCCCCC(=O)OCC(O)CO` (stereo not given): the Potency entry in test [1], in test [2], in test [3] and in test [4] was “inactive” in each case.

Turning to `O=C1Nc2ccccc2C1=O`, the Potency entry in test [1], in test [2], in test [3] and in test [4] was “inactive” each time.

In the case of `CNC[C@H](O)c1ccc(O)c(O)c1`, the result in test [1], in test [2], in test [3] and in test [4] was inactive.

Turning to `O=c1c(-c2ccc(O)cc2)coc2cc(O)cc(O)c12`, the Potency entry in test [1], in test [2], in test [3] and in test [4] was “inactive” in each case.

Take `CCCCc1nc2cccnc2n1Cc1ccc(-c2ccccc2-c2nnn[nH]2)cc1`: the Potency entry in test [1], in test [2], in test [3] and in test [4] was “inactive” each time.

For `C[C@H](CCC(=O)O)[C@H]1CC[C@H]2[C@@H]3CC[C@@H]4C[C@H](O)CC[C@]4(C)[C@H]3C[C@H](O)[C@]12C`, the Potency entry in test [1], in test [2], in test [3] and in test [4] was “inactive” in each case.

In the case of `C(=C(c1ccccc1)c1ccccc1)c1ccccc1`, the Potency entry in test [1], in test [2], in test [3] and in test [4] was “inactive” each time.

Regarding `Nc1ccc(C(=O)Oc2ccccc2)c(O)c1`, the Potency entry in test [1], in test [2], in test [3] and in test [4] was “inactive” throughout.

`NC(=O)CCCCC1CCSS1` (stereo not given): the Potency result in test [1], in test [2], in test [3] and in test [4] was “inactive” in each case.

Turning to `CCCCCOC(=O)Nc1nc(=O)n([C@@H]2O[C@H](C)[C@@H](O)[C@H]2O)cc1F`, the Potency entry in test [1], in test [2], in test [3] and in test [4] was “inactive” throughout.

On to `CCOC(=O)/C=C/C(=O)O`, for which the Potency entry in test [1], in test [2], in test [3] and in test [4] was “inactive” each time.

Regarding `OC(CCN1CCCCC1)(c1ccccc1)C1CCCCC1` (stereo not given), the result in test [1], in test [2], in test [3] and in test [4] was inactive.

In the case of `O=C(OCC1CCC2OC2C1)C1CCC2OC2C1` (stereo not given), the Potency entry in test [1], in test [2], in test [3] and in test [4] was “inactive” in each case.

In the case of `ICCc1ccccc1`, the Potency entry in test [1], in test [2], in test [3] and in test [4] was “inactive” in each case.

On to `CCO[Si](CCCN=C=O)(OCC)OCC`, for which the Potency entry in test [1], in test [2], in test [3] and in test [4] was “inactive” throughout.

Turning to `Cc1ccccc1C(=O)Nc1ccc(C(=O)N2CCCC(O)c3cc(Cl)ccc32)c(C)c1` (stereo not given), the Potency result in test [1], in test [2], in test [3] and in test [4] was “inactive” throughout.

As for `CCOCCOCCOCC`, the Potency entry in test [1], in test [2], in test [3] and in test [4] was “inactive” throughout.

`C[C@H]1C[C@H]2[C@@H]3CCC4=CC(=O)C=C[C@]4(C)[C@@]3(Cl)[C@@H](O)C[C@]2(C)[C@@]1(O)C(=O)CO`: the Potency entry in test [1], in test [2], in test [3] and in test [4] was “inactive” each time.

As for `CCN(C=O)CC`, the Potency result in test [1], in test [2], in test [3] and in test [4] was “inactive” each time.

In the case of `O=[N+]([O-])c1ccc(NCCO)c(OCCO)c1`, the Potency result in test [1], in test [2], in test [3] and in test [4] was “inactive” throughout.
